Assay results published in PubChem BioAssay (EPA / NIEHS).
Inconclusive results are not listed. Calls of active or inactive are those of the source. How the source made its calls: active means hit-call score of the fitted dose curve at least 0.9, where 1 is the maximum; inconclusive means response in the unintended direction; inactive means score below 0.9.

These molecules were tested against human Protein Tyrosine Phosphatase Receptor Type M (PTPRM), PTPRM (gene 5797) (UniProt P28827) (assay: NVS_ENZ_hPTPRM: NovaScreen (NVS) Enzymatic Assay for human Protein Tyrosine Phosphatase Receptor Type M (PTPRM) (AID 2283215)).
Chain of human Protein Tyrosine Phosphatase Receptor Type M (PTPRM), PTPRM (gene 5797) (P28827 whole entry, looked up): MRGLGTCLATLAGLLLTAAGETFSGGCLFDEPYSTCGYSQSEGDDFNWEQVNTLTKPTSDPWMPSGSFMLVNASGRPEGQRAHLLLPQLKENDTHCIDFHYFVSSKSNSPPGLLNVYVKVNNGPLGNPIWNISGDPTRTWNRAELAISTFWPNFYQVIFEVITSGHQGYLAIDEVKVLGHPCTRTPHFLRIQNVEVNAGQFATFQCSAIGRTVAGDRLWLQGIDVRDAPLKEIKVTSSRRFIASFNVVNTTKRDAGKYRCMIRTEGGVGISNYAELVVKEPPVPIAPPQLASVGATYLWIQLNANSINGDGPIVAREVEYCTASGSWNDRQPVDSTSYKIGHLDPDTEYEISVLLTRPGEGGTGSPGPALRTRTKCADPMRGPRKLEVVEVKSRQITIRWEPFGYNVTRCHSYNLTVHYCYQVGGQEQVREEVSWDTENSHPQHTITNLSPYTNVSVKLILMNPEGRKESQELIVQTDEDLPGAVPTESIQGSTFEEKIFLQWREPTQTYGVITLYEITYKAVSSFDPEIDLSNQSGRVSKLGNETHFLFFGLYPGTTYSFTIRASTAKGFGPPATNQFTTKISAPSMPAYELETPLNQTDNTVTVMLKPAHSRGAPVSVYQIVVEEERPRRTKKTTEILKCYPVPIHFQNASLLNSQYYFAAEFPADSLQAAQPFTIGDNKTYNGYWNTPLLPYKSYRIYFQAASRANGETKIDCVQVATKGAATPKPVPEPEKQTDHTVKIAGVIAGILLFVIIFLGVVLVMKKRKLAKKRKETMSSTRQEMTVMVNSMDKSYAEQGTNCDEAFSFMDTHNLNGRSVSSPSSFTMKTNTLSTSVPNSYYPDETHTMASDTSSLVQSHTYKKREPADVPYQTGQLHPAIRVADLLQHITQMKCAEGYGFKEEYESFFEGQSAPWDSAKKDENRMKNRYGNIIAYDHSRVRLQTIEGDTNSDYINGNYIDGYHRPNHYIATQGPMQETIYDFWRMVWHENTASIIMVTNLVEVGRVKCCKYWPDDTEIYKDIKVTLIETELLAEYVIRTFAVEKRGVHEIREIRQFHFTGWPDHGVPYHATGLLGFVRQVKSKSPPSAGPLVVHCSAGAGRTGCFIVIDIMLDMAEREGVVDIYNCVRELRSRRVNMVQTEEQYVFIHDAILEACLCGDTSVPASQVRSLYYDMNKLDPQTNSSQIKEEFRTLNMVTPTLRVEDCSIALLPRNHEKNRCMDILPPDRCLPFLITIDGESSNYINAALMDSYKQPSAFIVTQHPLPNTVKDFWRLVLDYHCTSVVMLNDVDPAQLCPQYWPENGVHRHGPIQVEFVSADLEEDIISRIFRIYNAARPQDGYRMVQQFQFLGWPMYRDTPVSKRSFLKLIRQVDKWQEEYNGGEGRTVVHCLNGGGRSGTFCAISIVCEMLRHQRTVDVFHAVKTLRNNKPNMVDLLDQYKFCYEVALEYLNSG
Method in brief: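 Read-out is fluorescence after electrophoretic separation of substrate and product, taken 1.33 h post-dosing with recombinant enzyme. Compounds screened at 25 uM in duplicate, then concentration series for actives; activity as signal loss relative to DMSO.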
O=C1NC(=O)C(c2ccccc2)(c2ccccc2)N1 was tested, and the outcome was “inactive”. CCCCOC(=O)CCCCC(=O)OCCCC was tested, and the outcome was “inactive”. For COc1ccc(OC(F)(F)F)cc1CN[C@H]1CCCN[C@H]1c1ccccc1, the outcome was “inactive”.

Each molecule was assayed against human Sirtuin 2 (SIRT2), SIRT2 (gene 22933) (UniProt Q8IXJ6) (assay: NVS_ENZ_hSIRT2: NovaScreen (NVS) Enzymatic Assay for human Sirtuin 2 (SIRT2) (AID 2283217)).
Chain of human Sirtuin 2 (SIRT2), SIRT2 (gene 22933) (Q8IXJ6 whole entry, looked up): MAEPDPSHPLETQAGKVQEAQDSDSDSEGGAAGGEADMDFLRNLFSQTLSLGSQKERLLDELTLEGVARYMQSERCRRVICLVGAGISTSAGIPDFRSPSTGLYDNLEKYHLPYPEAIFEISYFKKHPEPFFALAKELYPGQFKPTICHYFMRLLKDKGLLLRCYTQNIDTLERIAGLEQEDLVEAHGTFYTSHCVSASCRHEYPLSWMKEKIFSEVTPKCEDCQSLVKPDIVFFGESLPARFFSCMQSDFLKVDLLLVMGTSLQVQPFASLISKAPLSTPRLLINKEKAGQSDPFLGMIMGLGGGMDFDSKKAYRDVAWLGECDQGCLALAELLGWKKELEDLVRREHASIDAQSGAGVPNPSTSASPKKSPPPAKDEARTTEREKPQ
Method in brief: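 Single-point duplicate screen at 25 uM, then concentration-response (max 50 uM) for chemicals passing threshold. Enzyme activity of recombinant human SIRT2 measured after 1 hr by fluorescence with mobility-shift separation of product; DMSO baseline.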
For C=CCc1ccc(OC)c(OC)c1, the outcome was “inactive”. In the case of Cc1occc(=O)c1O, the outcome is reported as “inactive”. O=C(N[C@@H](c1ccccc1)[C@@H]1CCCCN1)c1cccc(C(F)(F)F)c1Cl was tested, and the outcome was “inactive”. In the case of CN(C)C(=O)NC1(c2ccccc2)CCN(CCC[C@]2(c3ccc(Cl)c(Cl)c3)CCCN(C(=O)c3ccccc3)C2)CC1, the AC50 is reported as 1.69 µM (active). For CCN(CC)CCOc1ccc(C(=C(Cl)c2ccccc2)c2ccccc2)cc1, the AC50 was 21 µM (active).

What follows are molecules tested against human Sirtuin 1 (SIRT1), SIRT1 (gene 23411) (UniProt Q96EB6) (assay: NVS_ENZ_hSIRT1: NovaScreen (NVS) Enzymatic Assay for human Sirtuin 1 (SIRT1) (AID 2283219)).
Chain of human Sirtuin 1 (SIRT1), SIRT1 (gene 23411) (Q96EB6 whole entry, looked up): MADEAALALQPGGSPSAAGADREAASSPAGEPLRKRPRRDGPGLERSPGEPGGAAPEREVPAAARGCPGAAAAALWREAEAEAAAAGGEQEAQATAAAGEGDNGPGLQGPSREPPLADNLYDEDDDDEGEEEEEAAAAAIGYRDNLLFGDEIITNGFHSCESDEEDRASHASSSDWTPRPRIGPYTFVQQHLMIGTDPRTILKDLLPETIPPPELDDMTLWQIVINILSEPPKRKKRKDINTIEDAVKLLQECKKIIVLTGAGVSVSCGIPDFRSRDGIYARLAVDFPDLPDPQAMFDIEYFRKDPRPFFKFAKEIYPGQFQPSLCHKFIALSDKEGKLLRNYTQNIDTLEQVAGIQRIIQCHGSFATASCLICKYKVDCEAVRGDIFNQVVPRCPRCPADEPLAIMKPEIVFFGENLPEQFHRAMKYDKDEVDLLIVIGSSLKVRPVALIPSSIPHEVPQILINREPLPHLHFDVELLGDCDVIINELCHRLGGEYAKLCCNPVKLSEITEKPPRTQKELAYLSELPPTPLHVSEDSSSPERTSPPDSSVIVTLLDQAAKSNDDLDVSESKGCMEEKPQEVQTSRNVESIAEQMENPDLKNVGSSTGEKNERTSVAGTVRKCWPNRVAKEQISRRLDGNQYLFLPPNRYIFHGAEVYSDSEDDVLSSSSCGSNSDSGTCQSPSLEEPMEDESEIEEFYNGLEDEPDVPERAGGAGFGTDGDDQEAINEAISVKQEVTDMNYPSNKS
Method in brief: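 Cell-free recombinant SIRT1 with a fluorescent substrate; substrate and product separated by electrophoretic mobility shift and read by fluorescence intensity, 1 h after dosing. Primary screen at 25 uM in duplicate; hits re-run in concentration-response up to 50 uM, relative to DMSO.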
For Cc1cc(SC2=C(O)C[C@@](CCc3ccc(N)cc3)(C(C)C)OC2=O)c(C(C)(C)C)cc1CO, the outcome was “inactive”. In the case of CC1=C(C)S(=O)(=O)CCS1(=O)=O, the outcome is reported as “inactive”. For O=C(Oc1ccccc1)c1cccc(C(=O)Oc2ccccc2)c1, the outcome was “inactive”. COC(=O)CCC(=O)OC was tested, and the outcome was “inactive”. With CC(C)(O)c1ccc(CNC(=O)c2cccnc2Oc2ccc(F)cc2)cc1 the outcome was “inactive”. N[C@@H](Cc1c[nH]c2ccccc12)C(=O)O was tested, and the outcome was “inactive”.
